In the supplement of paper PMC10849652:
The full data set covers some 7,900 targets. This sample favours those with a hit. About 0.6% of all pairs of compound and target were hits. A number with no mark means an inactive call.

How the values were obtained:
Experiment in all cases: log2 fold change, soluble protein after heating vs DMSO (PISA); higher = thermal stabilisation; K562 cells, 10 uM, 30 min; active = over 0.2 and 3.5 SD of the protein, either way, in both replicates (recomputed)
IRAK-1-4 Inhibitor I = compound: C1COCCN1CCN2C3=CC=CC=C3N=C2NC(=O)C4=CC(=CC=C4)[N+](=O)[O-] [IRAK-1-4 Inhibitor I]
How it was run: (§1)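 Thermal stability values are relative to control samples and come from duplicates. They are expressed as log2 fold changes. For measurement, K562 cells (2×10^6 cells/mL) received 10 μM compound for 30 min, and aliquots were heated for 3 min over 48°C-58°C, pooled, and extracted at 4°C in PBS with 0.5% NP-40. Soluble protein, the supernatant after 21,000xg for 90 min, was quantified by TMTpro 16plex LC-MS/MS with equalised channel sums.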

ibrutinib = compound: C=CC(=O)N1CCC[C@@H](n2nc(-c3ccc(Oc4ccccc4)cc3)c3c(N)ncnc32)C1 [ibrutinib]
How it was run: as §1

[1] = compound: CC(=O)c1cnc2ccc(-c3cc(Cl)c(O)c(Cl)c3)nc2c1N[C@H]1CC[C@H](CN(C)C)CC1
How it was run: as §1

ralimetinib = compound: CC(C)(C)Cn1c(N)nc2ccc(-c3[nH]c(C(C)(C)C)nc3-c3ccc(F)cc3)nc21 [ralimetinib]
How it was run: as §1

[2] = compound: CC(C)(O)CC(=O)NCCn1ccc2ncnc(Nc3ccc(Oc4cccc(C(F)(F)F)c4)c(Cl)c3)c21
How it was run: as §1

[3] = compound: CC(C)C1=C2N=C(C=C(N2N=C1)NCC3=CC=CC=C3)NCCCCCCN
How it was run: as §1

[4] = compound: CC(C)C[C@@H](C=O)NC(=O)[C@H](CC(C)C)NC(=O)[C@H](CC(C)C)NC(=O)OCc1ccccc1
How it was run: as §1

pinometostat = compound: CC(C)N(C[C@H]1O[C@@H](n2cnc3c(N)ncnc32)[C@H](O)[C@@H]1O)[C@H]1C[C@@H](CCc2nc3cc(C(C)(C)C)ccc3[nH]2)C1 [pinometostat]
How it was run: as §1

[5] = compound: CC1=C(C(CC(=O)N1)C2=CC=C(C=C2)C(F)(F)F)C(=O)NC3=C(C=C4C(=C3)C=NN4)F
How it was run: as §1

[6] = compound: CC1=C(C2=C(C=C1)C(=O)C3=CC=CC=C3N2CCCN)C
How it was run: as §1

[7] = compound: CC1=C(C=C(C=C1)NC(=O)C2=CC(=CC=C2)C(C)(C)C#N)NC3=CC4=C(C=C3)N=CN(C4=O)C
How it was run: as §1

[8] = compound: CC1=C(C=C(C=C1)NC(=O)C2=CC(=CC=C2)N(C)C)NC(=O)C3=CC=C(C=C3)O
How it was run: as §1

[9] = compound: CC1=CC=C(C=C1)SC2=C3C=C(SC3=CN=C2)C(=O)N
How it was run: as §1

[10] = compound: CC1=NC(=CC=C1)C2=C(N=C(N2)C(C)(C)C)C3=CC4=NC=CN=C4C=C3
How it was run: as §1

Nexturastat A = compound: CCCCN(Cc1ccc(C(=O)NO)cc1)C(=O)Nc1ccccc1 [Nexturastat A]
How it was run: as §1

vemurafenib = compound: CCCS(=O)(=O)Nc1ccc(F)c(C(=O)c2c[nH]c3ncc(-c4ccc(Cl)cc4)cc23)c1F [vemurafenib]
How it was run: as §1

[11] = compound: CCCS(=O)(=O)Nc1ccc(F)c(C(=O)c2c[nH]c3ncc(Cl)cc23)c1F
How it was run: as §1

[12] = compound: CCCc1cc(C)[nH]c(=O)c1CNC(=O)c1cc(-c2ccnc(N3CCN(C)CC3)c2)cc2c1cnn2C(C)C
How it was run: as §1

givinostat = compound: CCN(CC)Cc1ccc2cc(COC(=O)Nc3ccc(C(=O)NO)cc3)ccc2c1 [givinostat]
How it was run: as §1

barasertib = compound: CCN(CCCOc1ccc2c(Nc3cc(CC(=O)Nc4cccc(F)c4)[nH]n3)ncnc2c1)CCOP(=O)(O)O [barasertib]
How it was run: as §1

UniProt Q96DA6, sequence (Q96DA6 whole entry, looked up): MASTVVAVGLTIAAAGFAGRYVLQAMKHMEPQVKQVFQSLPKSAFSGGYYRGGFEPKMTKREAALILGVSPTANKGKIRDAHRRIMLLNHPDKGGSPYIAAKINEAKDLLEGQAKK
UniProt P24534, sequence (P24534 whole entry, looked up): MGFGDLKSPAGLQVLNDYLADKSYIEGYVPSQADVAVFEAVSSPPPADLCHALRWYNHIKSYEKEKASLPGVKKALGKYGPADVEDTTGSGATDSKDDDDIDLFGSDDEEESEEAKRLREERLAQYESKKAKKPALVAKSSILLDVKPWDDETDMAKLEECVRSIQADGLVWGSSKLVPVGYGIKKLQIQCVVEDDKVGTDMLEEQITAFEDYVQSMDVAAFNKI
UniProt Q03468, sequence (Q03468 whole entry, looked up): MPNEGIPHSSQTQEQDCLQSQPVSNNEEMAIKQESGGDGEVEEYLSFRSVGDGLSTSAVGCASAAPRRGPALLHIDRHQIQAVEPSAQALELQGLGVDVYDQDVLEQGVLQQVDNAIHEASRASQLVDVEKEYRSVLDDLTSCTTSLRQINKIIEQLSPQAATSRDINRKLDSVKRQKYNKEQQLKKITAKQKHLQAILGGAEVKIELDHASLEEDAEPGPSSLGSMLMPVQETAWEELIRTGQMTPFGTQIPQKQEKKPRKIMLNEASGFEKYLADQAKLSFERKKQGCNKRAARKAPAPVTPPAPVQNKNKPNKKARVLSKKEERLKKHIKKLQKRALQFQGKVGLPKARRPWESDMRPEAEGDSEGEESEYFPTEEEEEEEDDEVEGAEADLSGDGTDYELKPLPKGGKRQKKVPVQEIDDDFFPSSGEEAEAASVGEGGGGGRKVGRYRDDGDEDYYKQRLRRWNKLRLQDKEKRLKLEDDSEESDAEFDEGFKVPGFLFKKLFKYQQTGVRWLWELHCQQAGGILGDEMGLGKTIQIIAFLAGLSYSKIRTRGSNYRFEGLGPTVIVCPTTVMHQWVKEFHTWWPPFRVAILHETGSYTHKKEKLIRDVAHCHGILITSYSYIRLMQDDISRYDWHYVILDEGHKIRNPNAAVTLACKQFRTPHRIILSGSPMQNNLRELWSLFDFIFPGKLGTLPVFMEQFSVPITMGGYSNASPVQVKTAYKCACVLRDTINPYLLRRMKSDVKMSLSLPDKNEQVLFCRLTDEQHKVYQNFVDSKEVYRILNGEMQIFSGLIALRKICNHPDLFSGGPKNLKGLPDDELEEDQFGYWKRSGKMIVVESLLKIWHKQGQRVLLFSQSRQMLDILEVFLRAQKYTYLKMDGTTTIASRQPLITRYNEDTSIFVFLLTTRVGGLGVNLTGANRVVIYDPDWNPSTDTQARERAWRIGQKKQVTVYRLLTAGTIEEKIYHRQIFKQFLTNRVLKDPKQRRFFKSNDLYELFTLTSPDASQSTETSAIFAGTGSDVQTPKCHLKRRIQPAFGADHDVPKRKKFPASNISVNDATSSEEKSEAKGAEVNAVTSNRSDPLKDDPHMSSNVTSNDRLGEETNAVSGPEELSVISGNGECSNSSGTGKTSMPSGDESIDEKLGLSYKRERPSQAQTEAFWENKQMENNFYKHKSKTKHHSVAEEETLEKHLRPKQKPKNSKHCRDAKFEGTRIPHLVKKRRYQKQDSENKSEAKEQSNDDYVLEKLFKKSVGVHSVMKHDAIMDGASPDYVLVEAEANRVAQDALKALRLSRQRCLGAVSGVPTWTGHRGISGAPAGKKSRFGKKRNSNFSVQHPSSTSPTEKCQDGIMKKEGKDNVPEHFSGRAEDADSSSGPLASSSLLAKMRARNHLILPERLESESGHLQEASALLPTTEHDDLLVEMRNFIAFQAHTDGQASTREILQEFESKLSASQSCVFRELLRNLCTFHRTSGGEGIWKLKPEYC
UniProt O75071, sequence (O75071 whole entry, looked up): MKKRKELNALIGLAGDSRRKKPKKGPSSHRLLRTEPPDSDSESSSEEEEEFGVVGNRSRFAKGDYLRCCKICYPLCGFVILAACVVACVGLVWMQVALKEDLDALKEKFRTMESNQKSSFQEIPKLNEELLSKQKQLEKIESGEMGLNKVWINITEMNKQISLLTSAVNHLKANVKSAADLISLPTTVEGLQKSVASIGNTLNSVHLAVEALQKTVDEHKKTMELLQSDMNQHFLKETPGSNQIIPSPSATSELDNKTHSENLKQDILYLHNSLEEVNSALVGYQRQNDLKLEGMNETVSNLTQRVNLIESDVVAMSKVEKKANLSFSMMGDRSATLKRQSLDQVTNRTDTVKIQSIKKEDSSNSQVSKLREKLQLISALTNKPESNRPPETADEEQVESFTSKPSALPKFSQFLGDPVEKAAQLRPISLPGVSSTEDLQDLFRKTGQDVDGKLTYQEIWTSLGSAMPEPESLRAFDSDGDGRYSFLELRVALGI
UniProt O43237, sequence (O43237 whole entry, looked up): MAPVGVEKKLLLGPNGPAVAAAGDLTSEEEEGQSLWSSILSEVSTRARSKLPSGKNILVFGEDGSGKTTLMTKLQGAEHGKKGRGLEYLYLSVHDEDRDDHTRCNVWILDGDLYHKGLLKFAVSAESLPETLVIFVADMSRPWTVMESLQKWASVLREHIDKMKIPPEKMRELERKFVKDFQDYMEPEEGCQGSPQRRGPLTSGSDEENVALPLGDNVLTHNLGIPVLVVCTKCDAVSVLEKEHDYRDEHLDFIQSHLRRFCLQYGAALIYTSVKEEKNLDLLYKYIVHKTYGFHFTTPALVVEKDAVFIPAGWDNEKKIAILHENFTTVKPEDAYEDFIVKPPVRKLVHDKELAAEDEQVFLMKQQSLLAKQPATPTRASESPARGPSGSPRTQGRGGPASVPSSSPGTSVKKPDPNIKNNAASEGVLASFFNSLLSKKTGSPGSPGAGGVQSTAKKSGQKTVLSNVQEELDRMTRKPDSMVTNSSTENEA
UniProt P06730, sequence (P06730 whole entry, looked up): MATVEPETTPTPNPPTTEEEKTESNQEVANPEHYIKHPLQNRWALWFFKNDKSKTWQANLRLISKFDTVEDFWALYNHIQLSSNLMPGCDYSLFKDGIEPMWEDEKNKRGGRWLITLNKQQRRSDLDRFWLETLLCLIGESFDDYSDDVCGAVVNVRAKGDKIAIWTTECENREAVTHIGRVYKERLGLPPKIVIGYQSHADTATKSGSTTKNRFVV
UniProt Q5QP82, sequence (Q5QP82 whole entry, looked up): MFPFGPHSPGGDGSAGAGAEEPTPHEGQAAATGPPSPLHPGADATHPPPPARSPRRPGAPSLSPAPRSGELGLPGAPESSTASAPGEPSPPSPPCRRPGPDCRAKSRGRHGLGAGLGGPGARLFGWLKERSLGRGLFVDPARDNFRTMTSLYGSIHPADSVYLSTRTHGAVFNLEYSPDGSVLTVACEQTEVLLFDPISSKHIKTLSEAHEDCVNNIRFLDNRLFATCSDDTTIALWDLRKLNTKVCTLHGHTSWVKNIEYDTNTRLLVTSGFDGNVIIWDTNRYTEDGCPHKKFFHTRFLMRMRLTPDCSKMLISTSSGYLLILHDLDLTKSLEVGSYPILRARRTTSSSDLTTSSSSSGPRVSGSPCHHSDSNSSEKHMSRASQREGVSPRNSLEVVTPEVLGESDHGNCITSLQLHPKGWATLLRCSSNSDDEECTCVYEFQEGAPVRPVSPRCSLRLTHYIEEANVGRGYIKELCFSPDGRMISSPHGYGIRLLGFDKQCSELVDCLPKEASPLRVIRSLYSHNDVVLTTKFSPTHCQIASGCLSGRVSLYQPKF
UniProt P60842, sequence (P60842 whole entry, looked up): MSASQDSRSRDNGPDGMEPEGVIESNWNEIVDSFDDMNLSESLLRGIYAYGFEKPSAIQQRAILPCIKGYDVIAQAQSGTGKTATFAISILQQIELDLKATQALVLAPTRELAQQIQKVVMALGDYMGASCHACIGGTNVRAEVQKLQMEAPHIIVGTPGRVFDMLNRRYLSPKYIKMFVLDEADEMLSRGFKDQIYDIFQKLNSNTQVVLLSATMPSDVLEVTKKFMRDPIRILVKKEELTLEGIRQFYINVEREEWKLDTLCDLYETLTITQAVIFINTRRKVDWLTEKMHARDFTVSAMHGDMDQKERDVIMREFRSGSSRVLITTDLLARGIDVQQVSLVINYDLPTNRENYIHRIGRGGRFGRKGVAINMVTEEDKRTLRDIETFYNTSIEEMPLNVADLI
UniProt Q9NZN4, sequence (Q9NZN4 whole entry, looked up): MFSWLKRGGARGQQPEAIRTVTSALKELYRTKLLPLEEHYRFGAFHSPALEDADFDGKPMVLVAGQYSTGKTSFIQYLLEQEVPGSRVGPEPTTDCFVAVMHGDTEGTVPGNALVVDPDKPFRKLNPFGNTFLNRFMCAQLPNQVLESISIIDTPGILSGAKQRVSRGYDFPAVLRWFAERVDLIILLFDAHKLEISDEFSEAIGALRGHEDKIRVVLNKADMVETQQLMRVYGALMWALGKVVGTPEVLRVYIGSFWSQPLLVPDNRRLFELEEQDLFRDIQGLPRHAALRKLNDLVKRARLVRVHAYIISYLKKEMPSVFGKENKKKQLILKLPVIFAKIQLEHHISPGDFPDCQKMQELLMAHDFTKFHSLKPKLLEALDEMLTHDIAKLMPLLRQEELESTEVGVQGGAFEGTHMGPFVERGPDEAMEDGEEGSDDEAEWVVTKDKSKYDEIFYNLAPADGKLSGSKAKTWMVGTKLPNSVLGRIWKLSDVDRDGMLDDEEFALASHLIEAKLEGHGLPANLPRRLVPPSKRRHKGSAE

| Target | log2 fold change (IRAK-1-4 Inhibitor I) | log2 fold change (ibrutinib) | log2 fold change [1] | log2 fold change (ralimetinib) | log2 fold change [2] | log2 fold change [3] | log2 fold change [4] | log2 fold change (pinometostat) | log2 fold change [5] | log2 fold change [6] | log2 fold change [7] | log2 fold change [8] | log2 fold change [9] | log2 fold change [10] | log2 fold change (Nexturastat A) | log2 fold change (vemurafenib) | log2 fold change [11] | log2 fold change [12] | log2 fold change (givinostat) | log2 fold change (barasertib) |
| --- | --- | --- | --- | --- | --- | --- | --- | --- | --- | --- | --- | --- | --- | --- | --- | --- | --- | --- | --- | --- |
| DCAF6 isoform 3 (UniProt Q58WW2) | 0.025 | -0.004 | -0.018 | -0.022 | -0.022 | 0.056 | 0.023 | -0.004 | 0.015 | -0.034 | 0.016 | -0.035 | -0.034 | -0.037 | -0.041 | -0.032 | -0.047 | 0.011 | -0.058 | 0.008 |
| EHD2 (UniProt Q9NZN4) | 0.009 | 0.008 | -0.038 | 0.003 | -0.033 | 0.002 | 0.036 | -0.044 | 0.003 | 0.001 | -0.037 | -0.026 | -0.007 | 0.059 | 0.003 | 0.029 | 0.007 | -0.024 | 0.024 | 0.03 |
| EIF2S3 (UniProt P41091) | -0.126 | 0.021 | -0.004 | 0.061 | 0.05 | 0.052 | 0.075 | 0.077 | 0.005 | 0.195 | 0.02 | 0 | -0.006 | -0.032 | 0.102 | -0.029 | 0.007 | 0.05 | 0.028 | -0.033 |
| DNAJC19 (UniProt Q96DA6) | 0.045 | 0.024 | 0.038 | 0.029 | -0.054 | -0.153 | -0.006 | -0.013 | 0.016 | 0.023 | -0.02 | 0.001 | 0.043 | 0.069 | -0.121 | 0.003 | 0.035 | -0.013 | 0.005 | 0.007 |
| CTSB (UniProt P07858) | -0.009 | 0.032 | 0.013 | -0.044 | 0.011 | -0.426 (active) | 0.037 | -0.031 | 0.042 | -0.053 | -0.035 | -0.069 | 0.022 | 0.029 | -0.059 | -0.041 | -0.008 | -0.025 | -0.007 | 0.015 |
| ERCC6 (UniProt Q03468) | 0.05 | -0.079 | 0.11 | 0.05 | -0.094 | -0.015 | 0.018 | -0.078 | 0.157 | -0.041 | -0.127 | -0.038 | 0.005 | -0.038 | -0.126 | 0.064 | 0.074 | -0.017 | 0.071 | 0.065 |
| EEF1B2 (UniProt P24534) | -0.01 | -0.054 | 0.009 | 0.003 | 0.011 | -0.069 | 0.04 | 0.001 | -0.027 | 0.047 | 0.024 | -0.025 | -0.007 | 0.031 | 0.031 | 0.024 | 0.02 | -0.009 | 0.023 | 0.055 |
| EIF4E isoform 2 (UniProt P06730) | 0.066 | 0.089 | 0.308 | -0.071 | -0.016 | 0.114 | 0.012 | -0.057 | -0.024 | 0.027 | 0.044 | -0.035 | 0.008 | 0.02 | -0.078 | 0.078 | 0.109 | -0.086 | 0.012 | -0.07 |
| EFCAB14 (UniProt O75071) | -0.016 | 0.043 | -0.196 | 0.135 | -0.009 | -0.127 | -0.063 | -0.061 | -0.035 | 0.006 | -0.034 | 0.061 | 0.022 | -0.011 | -0.032 | -0.049 | 0.012 | 0.023 | 0.054 | -0.01 |
| EIF4A1 (UniProt P60842) | -0.008 | -0.022 | -0.131 | 0.026 | -0.151 | -0.124 | -0.001 | 0.016 | -0.011 | 0.017 | 0.106 | -0.017 | 0.061 | 0.049 | -0.115 | 0.055 | 0.089 | 0.151 | 0.06 | 0.026 |
| DCAF10 (UniProt Q5QP82) | 0 | 0 | -0.006 | -0.082 | -0.041 | 0.02 | 0.026 | -0.016 | 0.061 | 0.01 | -0.024 | 0.121 | -0.015 | -0.009 | 0.012 | -0.044 | 0.002 | -0.121 | -0.094 | -0.006 |
| DNAH5 (UniProt Q8TE73) | 0.074 | 0.039 |  | 0.004 | 0.031 | -0.09 | 0.009 | 0.055 | -0.023 | 0.106 | -0.047 | 0 | 0.431 (active) | -0.036 | -0.021 | -0.077 | 0.014 | -0.044 | 0.012 | 0.03 |
| DYNC1LI2 (UniProt O43237) | 0.089 | 0.083 | 0.099 | 0.124 | 0.03 | -0.067 | 0.07 | 0.146 | 0.007 | 0.094 | 0.013 | -0.093 | -0.049 | -0.193 | 0.646 (active) | 0.001 | -0.027 | 0.076 | 0.017 | 0.05 |
